Measured values: PubChem BioAssay (NCI)
The panel holds about 79,000 compounds, 15% with a hit somewhere; the sample as a whole holds those more often. Activity calls are given as the source filed them. Rule as the data show it: active = growth inhibition above about 70%; inactive = the rest.

How the values were obtained:
[1] = NCI Yeast Anticancer Drug Screen. Data for the rad52 strain (AID 147);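 also: 0% = growth of vehicle-treated control cultures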; conditions: S. cerevisiae rad52 mutant growth inhibition, active compounds read high
How it was run: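 The repair-mutant yeast strain was incubated with compounds, then growth was read and inhibition derived relative to vehicle.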

[2] = NCI Yeast Anticancer Drug Screen. Data for the wt1 strain (AID 149);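 also: 0% = growth of vehicle-treated wt1 cultures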; conditions: S. cerevisiae wt1 strain (SPY 50644) growth inhibition, active compounds read high
How it was run: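 Yeast wt1 strain exposed to compounds; growth inhibition measured relative to vehicle-treated controls.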

[3] = NCI Yeast Anticancer Drug Screen. Data for the rad50EPP+ strain (AID 151);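 also: 0% = growth of vehicle-treated control cultures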; conditions: S. cerevisiae rad50 mutant strain, active compounds read high
How it was run: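 Vehicle-normalised growth inhibition; rad50EPP+ yeast strain, altered in DNA damage repair, compound-treated.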

[4] = NCI Yeast Anticancer Drug Screen. Data for the mgt1 strain (AID 153); conditions: S. cerevisiae mgt1 mutant growth inhibition, active compounds read high
How it was run: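 Vehicle-normalized growth inhibition is determined in mgt1 yeast, a strain selected for a defined alteration in DNA repair or cell cycle control.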

[5] = NCI Yeast Anticancer Drug Screen. Data for the rad50 strain (AID 155);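 also: 0% = growth of vehicle-only cultures of the same strain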; conditions: S. cerevisiae rad50 strain growth inhibition, active compounds read high
How it was run: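 Yeast carrying a defined DNA repair defect were exposed to test compounds, and growth was compared with vehicle-treated controls to give percent inhibition.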

[6] = NCI Yeast Anticancer Drug Screen. Data for the mec2-1 strain (AID 157); conditions: S. cerevisiae mec2-1 strain, active compounds read high
How it was run: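 Mutant yeast (mec2-1) grown with compound; growth inhibition relative to vehicle control reported.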

[7] = NCI Yeast Anticancer Drug Screen. Data for the rad14 strain (AID 159);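 also: 0% = growth of vehicle-treated control cultures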; conditions: S. cerevisiae rad14 strain growth inhibition, active compounds read high
How it was run: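 Yeast cells carrying a defined DNA-repair defect were exposed to compounds, and growth inhibition was calculated relative to vehicle-treated control cultures.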

[8] = NCI Yeast Anticancer Drug Screen. Data for the sgs1 mgt1 strain (AID 161);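 also: 0% = growth of cultures given vehicle only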; conditions: S. cerevisiae sgs1 mgt1 strain, active compounds read high
How it was run: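 Percent growth inhibition was derived by comparing compound-exposed mutant yeast with vehicle-exposed cultures. The strain carries alterations in DNA damage repair.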

[9] = NCI Yeast Anticancer Drug Screen. Data for the CLN2oe strain (AID 163);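 also: 0% = growth of vehicle-only control cultures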; conditions: S. cerevisiae CLN2oe strain, active compounds read high
How it was run: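 Compounds are applied to yeast harbouring a defined cell-cycle control change; reduced growth compared with vehicle-treated controls gives the value.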

[10] = NCI Yeast Anticancer Drug Screen. Data for the cln2 rad14 strain (AID 165);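 also: 0% = growth equal to vehicle treated cultures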; conditions: S. cerevisiae cln2 rad14 strain, active compounds read high
How it was run: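 Readout is yeast growth inhibition versus vehicle-treated controls, using a strain with cln2 and rad14 alterations exposed to compound.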

[11] = NCI Yeast Anticancer Drug Screen. Data for the bub3 strain (AID 167); conditions: S. cerevisiae bub3 mutant strain, active compounds read high
How it was run: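 Compounds were applied to a genetically altered yeast strain carrying a cell-cycle control defect. Growth inhibition was scored against vehicle-treated controls.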

[12] = NCI Yeast Anticancer Drug Screen. Data for the wt2 strain (AID 169);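 also: 0% = growth of vehicle-treated yeast cultures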; conditions: S. cerevisiae wt2 strain growth inhibition, active compounds read high
How it was run: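 Against vehicle-treated controls, the growth of yeast exposed to each compound was compared, and the inhibition was recorded.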

[13] = NCI Yeast Anticancer Drug Screen. Data for the mlh1 strain (AID 171);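 also: 0% = growth of vehicle-treated control cultures of the same strain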; conditions: S. cerevisiae mlh1 strain growth inhibition, active compounds read high
How it was run: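 Measured: yeast growth. Reference: vehicle-treated controls. Organism: strain with a defined alteration affecting DNA damage repair or cell cycle control, treated with compound.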

[14] = NCI Yeast Anticancer Drug Screen. Data for the sgs1 strain (AID 173);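 also: 0% = growth of vehicle-only control cultures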; conditions: S. cerevisiae sgs1 mutant, active compounds read high
How it was run: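 Each compound was added to cultures of the altered yeast strain. Growth was recorded, and inhibition was derived by comparison with vehicle controls.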

[15] = NCI Yeast Anticancer Drug Screen. Data for the mlh1 rad18 strain (AID 175); conditions: S. cerevisiae mlh1 rad18 strain growth inhibition, active compounds read high
How it was run: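 Genetically defined yeast (DNA repair-deficient) exposed to compounds; growth inhibition determined relative to vehicle.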

[16] = NCI Yeast Anticancer Drug Screen. Data for the rad18 strain (AID 177); conditions: S. cerevisiae rad18 mutant growth inhibition, active compounds read high
How it was run: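 Vehicle-treated cultures served as the baseline for scoring compound-induced growth inhibition in DNA-repair-mutant yeast.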

[17] = at 5.0 µM (retest, dose inferred, filed as 0.5)
[18] = at 50.0 µM (retest, dose inferred, filed as 5.0)

Measured: growth inhibition

COC(=O)C1C2c3ccccc3C(c3ccccc32)C1C(=O)OC (stereo unspecified)
inactive: [1]; at 1.2 µM 3% | [1]; at 3.7 µM 10% | [1]; at 11.0 µM 9% | [1]; at 33.0 µM 10% | [1]; at 100.0 µM 10% | [2]; at 1.2 µM 7% | [2]; at 3.7 µM 5% | [2]; at 11.0 µM 5% | [2]; at 33.0 µM 8% | [2]; at 100.0 µM 7% | [3]; at 1.2 µM 4% | [3]; at 3.7 µM 5% | [3]; at 11.0 µM 4% | [3]; at 33.0 µM 7% | [3]; at 100.0 µM 10% | [4]; at 1.2 µM -2% | [4]; at 3.7 µM -1% | [4]; at 11.0 µM -2% | [4]; at 33.0 µM 2% | [4]; at 100.0 µM 11% | [5]; at 1.2 µM 4% | [5]; at 3.7 µM 1% | [5]; [17] 6% | [5]; at 11.0 µM 3% | [5]; at 33.0 µM 7% | [5]; [18] 47% | [5]; at 50.0 µM 14.8% | [5]; at 100.0 µM 7% | [6]; at 1.2 µM -2% | [6]; at 3.7 µM -3% | [6]; [17] -3% | [6]; at 11.0 µM -1% | [6]; at 33.0 µM 0% | [6]; [18] 15% | [6]; at 50.0 µM 41.5% | [6]; at 100.0 µM 9% | [7]; at 1.2 µM 2% | [7]; at 3.7 µM 2% | [7]; at 11.0 µM 0% | [7]; at 33.0 µM 8% | [7]; at 100.0 µM 13% | [8]; [17] 5% | [9]; at 1.2 µM 2% | [9]; at 3.7 µM -1% | [9]; at 11.0 µM 0% | [9]; at 33.0 µM 7% | [9]; at 100.0 µM 17% | [10]; [17] -3% | [10]; [18] 28% | [10]; at 50.0 µM 8.85% | [11]; at 1.2 µM -1% | [11]; at 3.7 µM -2% | [11]; [17] 19% | [11]; at 11.0 µM -4% | [11]; at 33.0 µM 1% | [11]; [18] 27% | [11]; at 50.0 µM 14.4% | [11]; at 100.0 µM 2% | [12]; at 1.2 µM -2% | [12]; at 3.7 µM -6% | [12]; at 11.0 µM -1% | [12]; at 33.0 µM 5% | [12]; at 100.0 µM -1% | [13]; at 1.2 µM -2% | [13]; at 3.7 µM -2% | [13]; at 11.0 µM -3% | [13]; at 33.0 µM 1% | [13]; at 100.0 µM 11% | [14]; at 1.2 µM -6% | [14]; at 3.7 µM -17% | [14]; at 11.0 µM -11% | [14]; at 33.0 µM -4% | [14]; at 100.0 µM 2% | [15]; [17] 17% | [15]; [18] 69% | [15]; at 50.0 µM 17.1% | [16]; at 1.2 µM 0% | [16]; at 3.7 µM 2% | [16]; at 11.0 µM 4% | [16]; at 33.0 µM 7% | [16]; at 100.0 µM 8%
active: [8]; [18] 70% | [8]; at 50.0 µM 72.5%

OCC(O)C(O)CO (stereo unspecified) (tested in a mixture with another compound)
inactive: [1]; at 1.2 µM -2% | [1]; at 3.7 µM -3% | [1]; at 11.0 µM -1% | [1]; at 33.0 µM -4% | [1]; at 100.0 µM 8% | [2]; at 1.2 µM -4% | [2]; at 3.7 µM -4% | [2]; at 11.0 µM -5% | [2]; at 33.0 µM -2% | [2]; at 100.0 µM 0% | [3]; at 1.2 µM 1% | [3]; at 3.7 µM 2% | [3]; at 11.0 µM 6% | [3]; at 33.0 µM 9% | [3]; at 100.0 µM 10% | [4]; at 1.2 µM 0% | [4]; at 3.7 µM -2% | [4]; at 11.0 µM -1% | [4]; at 33.0 µM 5% | [4]; at 100.0 µM 0% | [5]; at 1.2 µM -8% | [5]; at 3.7 µM -17% | [5]; [17] -130% | [5]; at 11.0 µM -3% | [5]; at 33.0 µM 16% | [5]; at 50.0 µM 15.4% | [5]; at 100.0 µM -1% | [6]; at 1.2 µM -1% | [6]; at 3.7 µM 0% | [6]; [17] -47% | [6]; at 11.0 µM -6% | [6]; at 33.0 µM 0% | [6]; [18] -1% | [6]; at 50.0 µM 32.4% | [6]; at 100.0 µM 3% | [7]; at 1.2 µM -1% | [7]; at 3.7 µM -5% | [7]; at 11.0 µM -4% | [7]; at 33.0 µM -3% | [7]; at 100.0 µM -1% | [8]; [17] -57% | [8]; [18] 39% | [8]; at 50.0 µM -2.1% | [9]; at 1.2 µM 2% | [9]; at 3.7 µM -1% | [9]; at 11.0 µM 0% | [9]; at 33.0 µM 0% | [9]; at 100.0 µM 1% | [10]; [17] -60% | [10]; [18] -30% | [10]; at 50.0 µM -44.6% | [11]; at 1.2 µM -1% | [11]; at 3.7 µM -4% | [11]; [17] -64% | [11]; at 11.0 µM -3% | [11]; at 33.0 µM -2% | [11]; [18] 25% | [11]; at 50.0 µM 12.3% | [11]; at 100.0 µM 3% | [12]; at 1.2 µM -2% | [12]; at 3.7 µM 1% | [12]; at 11.0 µM 0% | [12]; at 33.0 µM -2% | [12]; at 100.0 µM 0% | [13]; at 1.2 µM 8% | [13]; at 3.7 µM -1% | [13]; at 11.0 µM -5% | [13]; at 33.0 µM -5% | [13]; at 100.0 µM -3% | [14]; at 1.2 µM -1% | [14]; at 3.7 µM 1% | [14]; at 11.0 µM 2% | [14]; at 33.0 µM 2% | [14]; at 100.0 µM -2% | [15]; [17] -110% | [15]; [18] 29% | [15]; at 50.0 µM -9.65% | [16]; at 1.2 µM -4% | [16]; at 3.7 µM -3% | [16]; at 11.0 µM -2% | [16]; at 33.0 µM -2% | [16]; at 100.0 µM 1%
active: [5]; [18] 82%
